According to ChEMBL document CHEMBL4513216, “Probing the Open Global Health Chemical Diversity Library for Multistage-Active Starting Points for Next-Generation Antimalarials” (ACS Infect Dis, 2020):
The campaign covered roughly 69,000 compounds. About 8,600 (12%) showed an effect of 50% or more. This excerpt belongs to a sample that is enriched for strong results.

tested on: Plasmodium berghei; assay: Screen against P. berghei liver stage (PbLuc), transformed with Luciferase, at 10uM; assay type: functional, HepG2; conditions: tested at 10 uM

Structure (SMILES)	INHIBITION [%]
Nc1nc(C2CCN(C(=O)c3cnccn3)CC2)cs1	38.2
O=S(=O)(c1cccs1)N1Cc2nc(CN3CCCCC3)oc2C1	19.5
Cc1nc2cc(C(=O)N3CCCC(n4ccnc4)C3)ccc2n1C (centres undefined)	33.3
CCC(NC1CCCC1)c1ccc(S(C)(=O)=O)cc1 (centres undefined)	22.1
CS(=O)(=O)c1cccc(C(=O)N2CCCC(n3cccn3)C2)c1 (centres undefined)	1.94
COc1ccc(OCC2CCCN(Cc3ccncc3)C2)cc1 (centres undefined)	46.3
Cc1cc(=O)n2ncnc2n1CC(O)c1cc(F)ccc1F (centres undefined)	-4.74
O=C(c1ccccc1)N(CC1CC1)c1cccnc1	39.7
CO[C@H]1CO[C@@]2(CCCN(C(=O)N3CCCC3)C2)C1	45.7
COc1cc(C(=O)NCCS(=O)(=O)N(C)C)c2ccccc2n1	52.9
COc1ccc(CN2C[C@@H](OCc3csc(C)n3)[C@H]3COC[C@H]32)cc1	-21.5
Cn1cnc2ccc(NC(=O)CC3CCN(C4CCCCC4)CC3)cc21	12.17
O=C(c1ccccc1)N1C[C@H]2CCC[C@@]2(COCc2ccncc2)C1	-4.88
CN(Cc1cnccn1)S(=O)(=O)c1ccc(C(F)(F)F)nc1	75.5
CN1CCN(CC2CC2)C(=O)c2cnc(N3CCOCC3)nc21	26.3
CC(C)N1CCO[C@H]2CN(Cc3cc[nH]n3)C[C@H]21	29.4
O=C1CCCN1Cc1ncn2c1CN(Cc1cccs1)CCC2	21.8
Cc1cnc(N(C)Cc2cnc3ccccc3n2)nc1N(C)C	46.4
Cc1nsc(NC(=O)N2CCc3sccc3C2)n1	24.1
O=C1NC2(CCN(Cc3cccnc3)CC2)CC1c1cccnc1 (centres undefined)	-12.1
Cc1cccc2nc(CSCC(=O)Nc3nnc(C(C)C)s3)cc(=O)n12	24.5
CN1CC(=O)N(c2ccccc2)CC12CCN(CC1CCOCC1)C2 (centres undefined)	-11.2
Cc1noc(C)c1C(=O)NCc1ccc(N2CCOCC2)nc1	5.03
O=C(CCc1nc(Cl)n[nH]1)NC1CCCN(C2Cc3ccccc3C2)C1 (centres undefined)	35.1
CN(Cc1nc(-c2ccccc2)no1)Cc1cnc(N2CCOCC2)s1	25.8
Cc1cnn(CC(=O)NCC2CCN(c3cc(Cl)ccc3C)C2)c1 (centres undefined)	-47.28

Structure (SMILES)	INHIBITION [%]
CCOCC1CN(C(=O)CS(C)(=O)=O)Cc2cnn(C)c21 (centres undefined)	19.5
Cc1ccc(CN2CCCC3(CCN(S(=O)(=O)N(C)C)C3)C2)o1 (centres undefined)	48.3
COc1ccc(C2OC(COc3ccccc3Br)=NN2C(C)=O)cc1 (centres undefined)	-52.1
CCN1CC(COc2ccc(OC)cc2)Oc2ccncc2S1(=O)=O (centres undefined)	-10.3
COC(=O)c1c(Cl)c(C2CC2)nc2onc(C)c12	47.2
CN(C)CC1CN(Cc2nnc(C(C)(C)C)o2)CCO1 (centres undefined)	-104
O=S(=O)(c1cccs1)N1Cc2nc(COCC3CC3)oc2C1	30.3
CC(C)N(C)CC(=O)N(C)C(c1cccc(F)c1)c1ccccn1 (centres undefined)	-55.4
COc1cc(N2C[C@H](C(=O)NC3CC3)[C@@H]3CCO[C@@H]3C2)ncn1	12.7
CN(CCC(=O)N1CCc2sccc2C1)Cc1cnn(C)c1	19.2
Cc1ccc(Nc2cc(N3CCN(S(C)(=O)=O)CC3)nc(C)n2)cc1	-19.7
Cc1ccc(NC(=O)CN(C)C(=O)c2ccc(-n3cccc3)nc2)nc1	68.9
CC(C)NC(=O)CC1COC2(CCN(Cc3cccnc3)CC2)C1 (centres undefined)	13.7
CO[C@@H]1CC[C@H]2[C@H]1OCCN2C(=O)COc1ccc(F)cc1	29.6
CN(C)[C@@H]1CCN(C(=O)Cc2cccs2)[C@H]1Cc1cnn(C)c1	-16.7
CCNC(=O)c1cc2n(n1)CCCO2	9.41
Cc1ccc(N2CCCc3sc(C(=O)NCc4cccnc4)nc32)nn1	63.5
CNC(=O)C1(c2cnccn2)CCCN1C(=O)c1ccccc1 (centres undefined)	35.2
O=C(c1cc[nH]n1)N(Cc1cccc(O)c1)CC1CC1	5.64
CN(C)C(=O)c1cccc(CN2CCN(CC(O)C(C)(C)C)CC2)c1 (centres undefined)	-13.5
Cc1cnn(CC2CN(c3ncnc4ccsc34)CCO2)c1 (centres undefined)	83.7
CC(=O)NCc1nnn2c1CN(c1ncc(C)cn1)CCC2	21.3
CN(C)c1cccc(C(=O)Nc2ccn(CCc3ccncc3)n2)c1	40.7
CCOC1COC2(CCN(S(=O)(=O)c3ccc(F)cc3)CC2)C1 (centres undefined)	45.7
Cc1cc2c(=O)n3c(nc2s1)CCN(C(=O)c1scnc1C)CC3	40.9
c1coc(-c2nnc(CN3CCCC3Cn3cncn3)o2)c1 (centres undefined)	17.5

Structure (SMILES)	INHIBITION [%]
CCn1cc2c(n1)CN(C(=O)c1ccncc1)CC2COCC1CC1 (centres undefined)	-30.1
O=C(O)CC1COCCN1CCCc1ccccc1 (centres undefined)	56.2
CC(NCc1cnc(C2CCC2)s1)c1ccc(-n2cncn2)cc1 (centres undefined)	61.4
CSCC(=O)N1CCCC(CO)(CC2CC2)C1 (centres undefined)	41.2
CC(C)NC(=O)N1CCCC(Cn2cc(-c3ccc(F)cc3)nn2)C1 (centres undefined)	38.5
CC(=O)Nc1c(C)noc1C=Cc1ccc(C)c(S(=O)(=O)NC2CC2)c1	11.6
CC(=O)N1CCc2ccc(S(=O)(=O)N3CCCCC3C)cc21 (centres undefined)	-0.178
Cc1ccc(CN2CCO[C@H]3[C@H](OCc4cccnc4)CC[C@@H]32)o1	56.4
Cc1cc(C)n(CC2CCCN2CCCS(C)(=O)=O)n1 (centres undefined)	3.5625
CC(=O)c1cccc(NC(=O)CCn2nc(-c3cccs3)oc2=O)c1	29.2
COc1ccccc1CN1C[C@@H]2COC[C@]2(COCc2ccncc2)C1	60.2
Cc1cncc(CN2C[C@@H](O)[C@H](Oc3ccccc3)C2)c1	51.5
Cc1ccc(NC2CCN(C(=O)CCc3cscn3)CC2)nn1	7.12
CCCN1CCC(CC(=O)N2CCC(C(O)c3nccn3C)CC2)CC1 (centres undefined)	6.69
O=C(COCC1CC1)N1CCCC1c1nc(-c2ccccc2F)c[nH]1 (centres undefined)	46.4
CCn1nc2ccc(S(=O)(=O)N3CCSCC3)cn2c1=O	7.92
CC1(C)CC(N(Cc2ccccc2)Cc2c[nH]cn2)CC(C)(C)N1	13.2
CSCCNC(=O)c1ccc(OC2CCN(CC(C)(C)C)CC2)c(Cl)c1	52.4
COCCn1c(=O)n(C)c(=O)c2ccc(C3CCC(CN)CC3)nc21 (centres undefined)	36.1
CCOCCN1CCc2cncnc2C1	53.3
Cc1cc(C)nc(NCc2cc3n(n2)CCCN(C(=O)C2CCC2)C3)n1	13.3
COCCCNC(=O)CN(C)C(=O)c1cc(Cl)ccc1O	-15.8
CNC(=O)c1cc(C)n(-c2cccc(OC)c2)c1C	-3.2
CC(CN1CCCC1=O)NC(=O)Nc1cccnc1-n1cccn1 (centres undefined)	4.66
O=C(CNC(=O)c1cnccn1)Nc1ncc[nH]1	71.2
CSc1nnc(C2CCN(C(=O)N3CCOCC3)CC2)n1C(C)C	40.85

Structure (SMILES)	INHIBITION [%]
CCc1sc(C(=O)NC2CC2)cc1C	38
O=c1c2cccnc2ccn1Cc1nccn1C1CC1	14.9
COCCN1CCO[C@@H]2CN(Cc3sccc3C)C[C@@H]2C1	24.6
CCOCCC(=O)Nc1cccc(Cl)c1COC	33.7
CC1=N[C@@]2(CC[C@@H]3CN(CC4CC4)C[C@@H]32)C(=O)N1CC1CC1	12.4
Cc1cncc(C(=O)N2CCCC(O)(CN(C)C)CC2)c1 (centres undefined)	-5.78
O=C1CN(C(=O)C2CN(c3cccc(F)c3)CCO2)CCN1 (centres undefined)	13.35
CS(=O)(=O)N1CCC(C(=O)NCCCn2cc(Cl)cn2)CC1	40.3
CCN(Cc1nonc1C)C(=O)Cn1nc(C(F)(F)F)cc1C1CC1	28.89
Cc1ncsc1CCN(C)C(=O)CN1CCOc2ccccc2C1	40.5
Cc1ccc(C(=O)N2CCN(Cc3ccccc3)CC2)n1C	27.6
OCc1n[nH]c(-c2ccc(F)cc2)n1	-17
CC(C(=O)NCCCN1CCN(c2ccccc2)CC1)n1cncn1 (centres undefined)	-16
CN(C)Cc1cn(CC2CCCN(c3nccc4occc34)C2)nn1 (centres undefined)	34.9
CCc1nc(C2CCCN2C(=O)c2cc3c(s2)CCC3)no1 (centres undefined)	7.08
CS(=O)(=O)N1C[C@H]2CN(CC3CC3)C(=O)[C@H]2C1	85.2
CCCS(=O)(=O)N1CCN(c2cc(-n3cccc3)nc(C)n2)CC1	34.5
Cn1cc(CN2CCC(c3ccncc3)CC2)cn1	23.35
CCCC(=O)Nc1cccc([C@H]2C[C@@H](NC(C)=O)CCO2)c1	33.85
CC1(C(=O)NCc2cccc(C(F)(F)F)c2)CCOCC1	15.9
CN(C)CCN1C(=O)CCC12CCCN(C(=O)CC1CC1)CC2 (centres undefined)	51.9
COCC1CC2(CCN(c3cc(OC)ncn3)CC2)CN1C(C)C (centres undefined)	58.4
O=S(=O)(Cc1ccc(F)cc1)NCc1ccco1	52.1
O=C(CCN1CCCO1)N1CC[C@@H](c2ccc3ccccc3c2)[C@H](O)C1	8.74
O=C(NC1CCCCC1)N1CCn2c(nnc2C2CCCN2)C1 (centres undefined)	44.1
COc1c(CNCc2ccnc(N3CCCCC3)c2)c(C)nn1C	87.3
